Assay [1] concerns Plasmodium falciparum Sir2 (PF13_0152, Sir2A). The assay can be described thus: pfSir2 binders on small-molecule microarrays, primary screen, biochemical, small-molecule microarray, 635 nm fluorescence (AID 1098).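 Note: score merges spot fluorescence intensity with its signal-to-noise ratio.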 The settings on record: small-molecule microarray binding, fluorescence 635 nm; higher = more signal.
Assay [2] is described as follows: small-molecule microarray binders of probe aDKK1, primary screen, biochemical, biotinylated probe, 635/667 nm fluorescence (AID 1099).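 Note: score merges 667nm spot fluorescence with signal to noise across triplicate slides; reference of the scale not given here.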 The settings on record: higher = more signal.
A short description of assay [3]: small-molecule microarray binders of probe aCHRDL2, primary screen, biochemical, biotinylated probe, 635/667 nm fluorescence (AID 1100). The settings on record: higher = more signal.
Assay [4] in a line: splicing luciferase reporter signal modulators, primary screen, spliceosome inhibition project, cell-based, HEK293, splice +/- reporter (AID 1101).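 Note: HEK293 cells carrying a splicing-competent luciferase reporter gene; test concentration not given here.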 The settings on record: luminescence, 24 h, higher = more signal, called active from +8 up or from −8 down. In general terms: In a reporter assay the amount or activity of a reporter protein is the signal.
Assay [5] addresses Fibroblast growth factor 10 (Homo sapiens) (UniProt O15520). Kind of assay: FGF10 binders on small-molecule microarrays, primary screen, biochemical, small-molecule microarray, 635 nm fluorescence (AID 1102). The settings on record: FGF10 binding, fluorescence 635 nm, higher = more signal.
Assay [6] deals with glycogen synthase kinase-3 (GSK3A per assay name; protocol says GSK3B). The assay can be described thus: GSK3 binders on small-molecule microarrays, primary screen, biochemical, small-molecule microarray, 635 nm fluorescence, GSK3A (AID 1103). Note: the record names both GSK3A and GSK3B. The settings on record: small-molecule microarray binding, fluorescence 635 nm; higher = more signal.
Assay [7] addresses Epidermal growth factor receptor (Homo sapiens) (UniProt P00533). The assay can be described thus: EGFR binders on small-molecule microarrays, primary screen, biochemical, small-molecule microarray, 635 nm fluorescence (AID 1104).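 Note: score merges 667 nm emission intensity with spot signal to noise over triplicate slides.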 The settings on record: EGFR binding, higher = more signal.
The target in assay [8] is Follistatin-related protein 3 (Homo sapiens) (UniProt O95633). Kind of assay: FSTL3 binders on small-molecule microarrays, primary screen, biochemical, small-molecule microarray, 635 nm fluorescence (AID 1105).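 Note: score merges emission near 667 nm and signal to noise per printed spot across three slides.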 The settings on record: FSTL3 binding, higher = more signal.
Chain of Follistatin-related protein 3 (Homo sapiens) (O95633 whole entry, looked up): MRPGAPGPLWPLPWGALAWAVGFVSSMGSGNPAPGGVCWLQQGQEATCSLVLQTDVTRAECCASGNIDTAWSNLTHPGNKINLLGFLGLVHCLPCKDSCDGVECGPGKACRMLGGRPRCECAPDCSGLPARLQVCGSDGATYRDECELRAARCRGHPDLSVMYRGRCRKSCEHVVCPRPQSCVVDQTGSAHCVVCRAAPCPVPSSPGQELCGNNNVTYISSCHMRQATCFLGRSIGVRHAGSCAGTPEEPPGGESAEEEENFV
The target in assay [9] is Dickkopf-related protein 1 (Homo sapiens) (UniProt O94907). The assay can be described thus: DKK1 binders on small-molecule microarrays, primary screen, biochemical, small-molecule microarray, 635 nm fluorescence scan (AID 1106).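 Note: score merges emission near 667 nm with signal to noise over three replicate slides.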 The settings on record: DKK1 binding, higher = more signal.
Chain of Dickkopf-related protein 1 (Homo sapiens) (O94907 whole entry, looked up): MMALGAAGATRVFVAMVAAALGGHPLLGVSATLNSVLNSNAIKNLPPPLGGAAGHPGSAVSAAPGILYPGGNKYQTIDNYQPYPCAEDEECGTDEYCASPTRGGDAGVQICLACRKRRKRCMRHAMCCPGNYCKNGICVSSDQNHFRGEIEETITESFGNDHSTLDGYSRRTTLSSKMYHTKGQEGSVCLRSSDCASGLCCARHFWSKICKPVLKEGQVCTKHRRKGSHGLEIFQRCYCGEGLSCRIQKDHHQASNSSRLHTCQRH
Assay [10] deals with Inhibin beta A chain (activin A). The assay can be described thus: INHBA (activin A) binders on microarrays, primary screen, biochemical, small-molecule microarray, 635 nm fluorescence scan (AID 1107).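 Note: mouse activin A protein probed at 4.33 µg/mL on printed slides; score merges bound-protein fluorescence near 667 nm with spot signal-to-noise.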 The settings on record: small-molecule microarray binding, higher = more signal.

Calls of active or inactive are those of the source.

Chain of Epidermal growth factor receptor (Homo sapiens) (P00533 whole entry, looked up): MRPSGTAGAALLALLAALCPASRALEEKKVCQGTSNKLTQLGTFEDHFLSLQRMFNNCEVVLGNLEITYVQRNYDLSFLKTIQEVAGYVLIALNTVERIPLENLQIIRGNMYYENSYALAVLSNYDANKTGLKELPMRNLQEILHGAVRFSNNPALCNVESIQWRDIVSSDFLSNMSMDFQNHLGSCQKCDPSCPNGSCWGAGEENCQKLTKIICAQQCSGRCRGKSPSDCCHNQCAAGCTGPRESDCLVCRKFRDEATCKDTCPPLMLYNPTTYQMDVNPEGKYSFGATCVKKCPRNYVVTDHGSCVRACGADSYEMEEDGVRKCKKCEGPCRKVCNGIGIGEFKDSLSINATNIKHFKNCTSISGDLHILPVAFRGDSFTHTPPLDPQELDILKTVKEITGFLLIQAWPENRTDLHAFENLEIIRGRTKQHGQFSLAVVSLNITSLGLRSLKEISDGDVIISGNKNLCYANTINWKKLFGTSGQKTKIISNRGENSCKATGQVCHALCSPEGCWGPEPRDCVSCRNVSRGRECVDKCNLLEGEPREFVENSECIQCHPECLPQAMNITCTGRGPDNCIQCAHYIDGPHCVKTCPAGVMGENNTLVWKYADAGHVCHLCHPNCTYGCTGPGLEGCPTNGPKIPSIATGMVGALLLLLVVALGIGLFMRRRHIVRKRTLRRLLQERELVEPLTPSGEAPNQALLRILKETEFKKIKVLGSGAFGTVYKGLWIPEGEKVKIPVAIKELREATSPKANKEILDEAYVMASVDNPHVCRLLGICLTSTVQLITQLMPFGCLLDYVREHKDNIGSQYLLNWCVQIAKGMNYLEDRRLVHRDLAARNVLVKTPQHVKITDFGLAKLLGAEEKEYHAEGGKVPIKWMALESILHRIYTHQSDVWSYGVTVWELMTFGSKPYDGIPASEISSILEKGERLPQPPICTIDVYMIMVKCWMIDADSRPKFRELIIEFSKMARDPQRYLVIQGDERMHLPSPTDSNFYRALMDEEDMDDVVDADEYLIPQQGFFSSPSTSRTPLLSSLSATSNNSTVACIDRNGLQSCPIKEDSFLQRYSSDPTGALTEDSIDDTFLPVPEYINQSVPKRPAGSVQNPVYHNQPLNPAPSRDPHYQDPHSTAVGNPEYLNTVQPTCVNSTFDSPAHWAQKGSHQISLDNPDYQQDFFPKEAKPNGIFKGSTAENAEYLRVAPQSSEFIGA
Chain of Fibroblast growth factor 10 (Homo sapiens) (O15520 whole entry, looked up): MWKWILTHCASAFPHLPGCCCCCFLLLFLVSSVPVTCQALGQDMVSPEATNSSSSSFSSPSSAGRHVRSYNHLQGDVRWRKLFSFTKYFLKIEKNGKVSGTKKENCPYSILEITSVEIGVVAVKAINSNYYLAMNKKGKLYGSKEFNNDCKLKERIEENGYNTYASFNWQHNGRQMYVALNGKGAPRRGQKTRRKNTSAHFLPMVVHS

As to `COc1ccc(C#Cc2ccc3c(c2)[C@]2(C(=O)N3)[C@H](C(=O)O)[C@H]3C(=O)O[C@H](c4ccccc4)[C@H](c4ccccc4)N3[C@@H]2c2ccc(OCCO)cc2)cc1`, the composite z-score amounted to 1.48 in assay [1]; 0.192 in assay [2]; 0.296 in assay [3]; 0.929 in assay [5]; 0.984 in assay [6]; 0.45 in [7]. Further, the composite z-score in [8] was 0.486; in assay [9], 0.195; in assay [10], -0.159. Further, the z-score in [4] was -0.825 (inactive).
Regarding `C=C(C(=O)CC[C@H](OC(=O)c1cccnc1)c1ccc(OCCO)cc1)C(C)C`, the composite z-score in assay [1] was 1.56; in assay [2], -0.175; in [3], -0.049; in assay [5] it was 1.34; in [6] it was -0.0404; in assay [7], 0.0365. Also, the composite z-score in assay [8] was 0.721; in assay [9], -0.17; in [10] it was 0.958. For the same compound, the z-score in assay [4] is 1.77 (inactive).
Take `Cc1ccc(C(C)CC(O)C2C=CC3C(=O)N(Cc4ccccc4)C(=O)C3N2n2cnnc2)o1` (stereo not given): the composite z-score in assay [1] was 0.755; in [2], 1.85; in [3] it was 1.03; in assay [5] it was 0.841; in assay [6] it was 0.866; in [7] it was 0.0138. Also, the composite z-score in [8] is 0.668; in [9] it was -0.484; in assay [10], 1.09. For the same compound, in assay [4], the z-score is -0.665 (inactive).
As to `CN(C)C(=O)[C@@]1(CCC(=O)OC(C)(C)C)N=C(c2ccc(OCCCO)cc2)O[C@H]1c1ccccc1N=[N+]=[N-]`, the composite z-score in assay [1] came out at 1.33; in assay [2], 0.813; in assay [3], 0.837; in assay [5] it was 1.46; in assay [6], 0.253; in assay [7], 0.334. Besides, the composite z-score in assay [8] stood at 1.4; in [9], 0.648; in assay [10], 0.707. For the same compound, the z-score in [4] was 0.101 (inactive).
Turning to `O=C1N(Cc2ccccc2)c2ccccc2[C@H]2OC(c3ccc(OCCCO)cc3)=N[C@@]12CCS(=O)(=O)c1ccccc1`, the composite z-score in [1] was 0.703; in [2], -0.0921; in assay [3], 0.584; in assay [5] it was 1.06; in [6], 1.31; in [7], 0.385. Moreover, the composite z-score in assay [8] was determined as 1.23; in [9], 0.379; in assay [10], 0.808. In assay [4], the z-score was 0.212 (inactive).
For `COc1cccc(C)c1NC(=O)O[C@H]1[C@H](OC(=O)Nc2ccccc2)[C@H](OC(=O)Nc2ccccc2)[C@@H](OC)O[C@@H]1CO`, the composite z-score in [1] was 1.1; in assay [2], 0.245; in assay [3], 0.708; in [5], 0.96; in assay [6] it was 0.0861; in [7] it was -0.0372. Further, the composite z-score was 0.367 in assay [8], -0.294 in assay [9] and 0.179 in assay [10]. Besides, in assay [4], the z-score is 0.419 (inactive).
Consider `CN(C)C(=O)[C@]1(Cc2ccccc2N=[N+]=[N-])N=C(c2ccc(OCCCO)cc2)O[C@@H]1c1ccccc1CN=[N+]=[N-]`, for which the composite z-score was determined as 0.43 in [1]; 0.189 in assay [2]; 0.279 in assay [3]; 1.38 in assay [5]; 1.32 in assay [6]; 0.243 in assay [7]. Besides, the composite z-score in [8] stood at 1.3; in assay [9], 0.825; in assay [10], 0.764. Further, in assay [4], the z-score was -0.891 (inactive).
As for `CO[C@H]1O[C@H](CO)[C@@H](OC(=O)Nc2cccc(F)c2)[C@H](OC(=O)Nc2ccc3c(c2)OCO3)[C@H]1OC(=O)Nc1ccc2c(c1)OCO2`, the composite z-score amounted to 0.932 in assay [1]; 0.0673 in [2]; 0.307 in assay [3]; 0.693 in [5]; 0.26 in assay [6]; 0.199 in assay [7]. Further, the results for the composite z-score in assay [8], in assay [9] and in assay [10] were 0.55, 0.177 and 0.674, respectively. In assay [4], the z-score was -0.197 (inactive).
Regarding `CC(C)C[C@@H]1NC(=O)[C@@H]2C[C@H](C(=O)NCc3ccc(F)cc3)[C@H](c3ccc(O)cc3)N2C1=O`, the composite z-score was 1.03 in assay [1]; 0.0289 in [2]; -0.0756 in [3]; 0.807 in assay [5]; 0.819 in assay [6]; 0.116 in assay [7]. The composite z-score in assay [8] is 0.111; in [9], 0.284; in assay [10], -0.445. The z-score in assay [4] was -0.295 (inactive).
For the compound `COc1cc2c(cc1OC)CN(C(=O)[C@@H]1[C@H]3C(=O)O[C@H](c4ccccc4)[C@H](c4ccccc4)N3[C@H](c3ccc(O)cc3)[C@@]13C(=O)Nc1ccc(C#CCNC(N)=O)cc13)CC2`, the composite z-score in assay [1] is 0.55; in assay [2], -0.053; in assay [3], 0.0095; in assay [5], 0.641; in [6], -0.566; in assay [7], 0.0967. Further, the composite z-score in [8] was 0.694; in assay [9], -0.162; in assay [10], 0.849. The z-score in assay [4] is -0.256 (inactive).
As for `CCOC(=O)C[C@H]1[C@H](OC(=O)Cc2ccc3c(c2)OCO3)[C@@H](NC(=O)c2ccccc2)c2cc(OCCCO)ccc2N1C(=O)c1ccccc1`, the composite z-score in [1] was -0.0111; in assay [2], -0.0126; in assay [3] it was -0.0843; in assay [5], 0.603; in [6] it was 0.505; in [7], 0.437. The composite z-score in assay [8] came out at 0.371; in [9], 0.276; in assay [10], 0.524. In addition, in [4], the z-score was -0.299 (inactive).
Consider `COc1ccc([Si](C)(C)[C@@H]2[C@@H](CC(=O)N3Cc4ccccc4C[C@H]3CO)O[C@]3(C(=O)N(Cc4cccc(N5CCCCC5=O)c4)c4ccccc43)[C@H]2C)cc1`, for which the composite z-score in assay [1] was 0.856; in assay [2], -0.154; in assay [3], -0.222; in assay [5], 0.689; in assay [6], 1.2; in assay [7], 0.968. The composite z-score in assay [8] is 1.33; in assay [9], 1.17; in [10], 0.435. In addition, the z-score in [4] is -1.46 (inactive).
On to `C[N+](C)(C)CCCC[C@@H]1NC(=O)[C@H]2C[C@@H](C(=O)NCCCCCCN)[C@@H](c3cccc(OCCO)c3)N2C1=O`, for which the composite z-score in assay [1] was 1.56; in [2], 1.82; in assay [3], 0.984; in [5] it was 1.17; in assay [6], 1.33; in assay [7], 0.717. The results for the composite z-score in assay [8], in assay [9] and in assay [10] were 1.28, 1.27 and 1.63, respectively. The z-score in assay [4] is -0.481 (inactive).
In the case of `CC(C)(C)OC(=O)CC[C@@]1(C(=O)N2CCCCC2)N=C(c2ccc(OCCCO)cc2)O[C@@H]1c1ccccc1CN=[N+]=[N-]`, the composite z-score was found to be 1.24 in assay [1]; 0.754 in assay [2]; 0.881 in [3]; 0.56 in assay [5]; 0.53 in assay [6]; 0.0678 in assay [7]. Also, the results for the composite z-score in assay [8], in assay [9] and in [10] were 1.06, -0.0065 and 0.534, respectively. For the same compound, in [4], the z-score is -2.55 (inactive).
Consider `O=C1N(CCS(=O)(=O)c2ccccc2)Cc2ccccc2C[C@@]12COC(c1ccc(OCCCO)cc1)=N2`, for which the composite z-score in assay [1] is 1.69; in assay [2] it was 1.15; in [3], 1.26; in [5] it was 1.07; in [6] it was 1.29; in [7] it was 0.847. The figures for the composite z-score in assay [8], in [9] and in assay [10] were 1.3, 0.628 and 1.32, respectively. In [4], the z-score is 0.67 (inactive).

(Values after PubChem BioAssay.)
